Substitutions are numbered along the chain they refer to. In all, about 24,000 sequences were measured (“enrichment r”: median about 0.99, highest 2% from about 3.7 on). Only a selection was taken, and the highest values are over-represented in it overall.
T1: UNK ZnF1-3 (human, UniProt Q9C0B0 31-174)
T1 sequence: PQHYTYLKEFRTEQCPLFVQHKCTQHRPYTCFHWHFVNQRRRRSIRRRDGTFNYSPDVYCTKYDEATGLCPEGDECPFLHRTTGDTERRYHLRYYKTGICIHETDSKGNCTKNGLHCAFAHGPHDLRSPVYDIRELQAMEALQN

B1: chr8:13020401:13020402:+_ENSMUSG00000031442_ENSMUST00000123811|mus_hu|FALSE|FALSE (ssRNA)
RNA: GGGAGUUCUACAGUCCGACGAUCUGAUUCCGCACCCUGGAGGUCUGGCCAGUGACGGCUACAAGCCGCUGGGAGGGUAGCGUGAGGGGAAUGCAGCCACGCCUGCCUCCACUGUGCUGGGGCUGGGAACCGUGAGGCUGUGAGCAACAGAGGAUUGAGCAUCA
B2: chr9:4385736:4385737:+_ENSMUSG00000041124_ENSMUST00000047173|mus_hu|FALSE|FALSE (ssRNA)
RNA: GGGAGUUCUACAGUCCGACGAUCAUAUUUUGGGUUGGAAAAUUCUUUACUGAGUGUGGGGGGGUGUUGAGGAGGUAUGCAUUGCACAGUAGCAACCUUUUCCCCACCCCAGUUUUGACAACCCAACAUGUCUCCAGACAUCACCAACAGAGGAUUGAGCAUCA
B3: chr2:27535424:27535425:-_ENSG00000115204_ENST00000380044|hu_mus|FALSE|FALSE (ssRNA)
RNA: GGGAGUUCUACAGUCCGACGAUCUUUGGCCCAAUUGUCCUGGGCUGACAUUCCAUUGAGUAUCCCGACCAGUGGGAGAAAGCAGCCUAGGAAACAUGGGGCAAAGCCCCCCUGAUCUAACAACAUCUUCUUCAGUGCAUGCACCAACAGAGGAUUGAGCAUCA
B4: chr2:17897474:17897475:-_ENSG00000163029_ENST00000351948|hu_mus|FALSE|FALSE (ssRNA)
RNA: GGGAGUUCUACAGUCCGACGAUCUAUUGCUUCCAGAAGAGCUGGAACAUGAGGACCAAAUCUUUUUAGUCGAUCAGUUUUACUAUCUUUCAGUUCUUUCAAUUGUCUCUGAUUAUAGUUGAGUGCAUGUCUCACUUCUAUAUCCAACAGAGGAUUGAGCAUCA
B5: 8890394_8891644_3383_CDS_ENSG00000134313_ENST00000427284|human|control|control (ssRNA)
RNA: GGGAGUUCUACAGUCCGACGAUCACCCUCAUGUAGAGGGAGCGGGGGGUACGCCAGUCCUCCAAUACUGAUCUGCUCUCUGGCAGCACGAACAUCUGCAAUAAUUUCCCGUAGUUUGGGAUCUAGGUUUACAGUGCAUGGCAACAACAGAGGAUUGAGCAUCA
B6: chr4:2840174:2840175:+_ENSG00000087266_ENST00000503393|hu_hu|motif|central (ssRNA)
RNA: GGGAGUUCUACAGUCCGACGAUCGAACUACGAUACAGCCAAACAAUGGAAGUUUUUAGCAAUGAACAUGCACAAACGGUACGGCGCACAGCAACAUGAAUAAAUCUCACAGACAUAAUAACGAGCCAAAGAAGCCAGCUGCCACAACAGAGGAUUGAGCAUCA
B7: chr17:56552419:56552420:-_ENSMUSG00000013236_ENSMUST00000086828|mus_mus|mus_mus_mus_hu_False|18_38 (ssRNA)
RNA: GGGAGUUCUACAGUCCGACGAUCAAAAAAUACACUAUUUAAAAAAAAUGAAAUGUCACGGGAUACAGUUACACUGAGAGUUUUAAAAGAAAGCUGGAAAAAAAAUGCAGCCCAGUGGCAGGCAGGGGCAGAGCGGGGAGGAGCCAACAGAGGAUUGAGCAUCA
B8: chr17:56552419:56552420:-_ENSMUSG00000013236_ENSMUST00000086828|mus_mus|mus_mus_mus_hu_False|28_38 (ssRNA)
RNA: GGGAGUUCUACAGUCCGACGAUCAAAAAAUACACUAUUUAAAAAAAAUGAAAUGUCACGGGAUACAGUUACACUGAGAGUUUUAAAAGAAAGCUGGAAAAAAAAUGUUGCCAAAAGUCCCCAGGCUGCAGAGCGGGGAGGAGCCAACAGAGGAUUGAGCAUCA
B9: chr17:56552419:56552420:-_ENSMUSG00000013236_ENSMUST00000086828|mus_mus|mus_mus_mus_hu_False|38_48 (ssRNA)
RNA: B8 RNA with G88A, G92A, C93U, U94A, G95A, U107C, U108A, A112C, A114G, A115U
B10: chr17:56552419:56552420:-_ENSMUSG00000013236_ENSMUST00000086828|mus_mus|mus_mus_mus_hu_False|8_38 (ssRNA)
RNA: GGGAGUUCUACAGUCCGACGAUCAAAAAAUACACUAUUUAAAAAAAAUGAAAUGUCACGGGAUACAGUUACACUGAGAGUUUUAAAAGAAAGCUGGAAAAAAAAUGCAGCCCAGUGUCCCCAGGCUGAGUGCGGAAGAGGAGCCAACAGAGGAUUGAGCAUCA
B11: chr2:61719535:61719536:-_ENSG00000082898_ENST00000401558|hu_mus|FALSE|FALSE (ssRNA)
RNA: GGGAGUUCUACAGUCCGACGAUCGUUUACUACUGUCUUCAAAAAUUUCCAGUGUGCUCUCAAAAAUCUUGGGUAUUGACCUACUAUGUACAUGAUAUUCGAUGCAAUAAUAGCUUUAUUAUCUUUGCCUCUUUUCUGCUCACACAACAGAGGAUUGAGCAUCA
B12: chr2:48026839:48026840:+_ENSG00000116062_ENST00000540021|hu_hu|hu_hu_hu_mus_False|38_78 (ssRNA)
RNA: GGGAGUUCUACAGUCCGACGAUCAUAGUGAGCCACUAGCGUCCUAAAUCUGGAACAAUGGCGAUCAUCCGAAAACUGGCCGAUGAAAAACUUGCCCAGUGAAGUAUCCACAAAGCAAACACCAUACACACGAGUGUGACCAGACAACAGAGGAUUGAGCAUCA
B13: chr1:180251914:180251915:+_ENSMUSG00000026500_ENSMUST00000027781|mus_hu|FALSE|FALSE (ssRNA)
RNA: GGGAGUUCUACAGUCCGACGAUCAGAUCCUAAUGAACCAUACAAUAUUGAAUGCCGGGCGCAGGGAGUAUUUUCAACAUCUAAAAAUCCUAGGAGCUUAAGGGACUUCCAAUAUGAUAAAUGUAACGACGUACAAGAUGCCUUCAACAGAGGAUUGAGCAUCA
B14: 106713800_106713920_1116_CDS_ENSMUSG00000018363_ENSMUST00000103067|mouse|control|control (ssRNA)
RNA: GGGAGUUCUACAGUCCGACGAUCCCUGCUCAUGUAAUUUCUAUGUCGCUGGGACCUGACUCUUCUCUCUGCUAGUCUGGGGUCUGAAGAAUGUCCACACGUUGCACCAUUUGUUCCAGUAAUUGGAGUAUUCUCAUCCACAAACAACAGAGGAUUGAGCAUCA
B15: chr2:48035047:48035048:-_ENSG00000138081_ENST00000403359|hu_hu|motif|central (ssRNA)
RNA: GGGAGUUCUACAGUCCGACGAUCACAAAAUUGCAGCUUAUUUUCUUCACUUCUGUCCCUUCAAGUCUUUACACAGUAAUGCGGAAACACCCAGCUUUGAGAUCCUGAGUCAAUAUAUUGCCACUUUCUUUUUGGUAGCUUGAGCAACAGAGGAUUGAGCAUCA
B16: chr17:56552419:56552420:-_ENSMUSG00000013236_ENSMUST00000086828|mus_mus|mus_mus_mus_hu_False|38_58 (ssRNA)
RNA: B8 RNA with G77C, G79C, U81A, U107C, U108A, A112C, A114G, A115U
B17: chr7:72441615:72441616:-_ENSMUSG00000030516_ENSMUST00000102592|mus_hu|FALSE|FALSE (ssRNA)
RNA: GGGAGUUCUACAGUCCGACGAUCAAAAUUUUCAAAUGCAUAGCCAGAAAGAACAGAAAACCACCACUGCCCCUUGUCAAAAAAAAAAAAAAAGAAAAGAAAAGAAAAGAAAAAAAUAUCCCCAAAUCACACCACUAUUUUCUUCAACAGAGGAUUGAGCAUCA
B18: 173052199_173052319_2237_3pUTR_ENSMUSG00000038400_ENSMUST00000036248|mouse|control|control (ssRNA)
RNA: GGGAGUUCUACAGUCCGACGAUCCUGUAUCCACCUGGCACCAAAUUCGGGGACUGCUUUGGCUUUGGGGAUGCACCUUGCCCCCAAACACUGAACCUUCAUAGUUUUUGUGUUUUAAAGAGGAAGAAAAAAAAAAAAACUAAGCAACAGAGGAUUGAGCAUCA
B19: 14336767_14358337_2061_CDS_ENSG00000038382_ENST00000344204|human|control|control (ssRNA)
RNA: GGGAGUUCUACAGUCCGACGAUCAUACACGUCGUCCAGCAGCUCCUUCUGCAGCUCCUCCAGCCACGUCCACAGCUCUUUCACAUGGGUGUGAAAGGACACUGACAUGUCCAGUAGGAUCUUUCGCUGCUCAACACGCCGAACCAACAGAGGAUUGAGCAUCA
B20: chr10:7433921:7433922:+_ENSMUSG00000040021_ENSMUST00000165952|mus_mus|FALSE|FALSE (ssRNA)
RNA: GGGAGUUCUACAGUCCGACGAUCGCUUUGUGUAUGUUAGGCAAGUGCUCUACCACUGAGCCAUAUCCUUAGCCCCUAGAAAAUGUACUUUCUUAGUGAGUACAUACACGUAAAUUAAAAAAAAAAAUUACAAACUGAAAAUAACAACAGAGGAUUGAGCAUCA
B21: chr2:71272186:71272187:+_ENSMUSG00000027018_ENSMUST00000028408|mus_mus|FALSE|FALSE (ssRNA)
RNA: GGGAGUUCUACAGUCCGACGAUCCUGUGCCUGUAUUGCCAUAUCUUCACUGAAUCCUUGCAGUAAUCUUUCCCGGGAGAAACUGGGCAAAAAUUGACAAAACUUCACAAGCACAAAGUCUCUUAGUUUCAAAUAGCUUCUGGACAACAGAGGAUUGAGCAUCA
B22: chr7:117185563:117185564:+_ENSMUSG00000066232_ENSMUST00000084731|mus_mus|FALSE|FALSE (ssRNA)
RNA: GGGAGUUCUACAGUCCGACGAUCGGGCUUCAGGUUCUUCCACGUAAGUGCAUGGGAAACUCCUUGAUUAAUAUAAUUUAAUGUCUGCUGUAAAACUCGAGGCGCCAUAUAUUGUUUUUCCUUGUACUGAUAUAACACUUUCAACAACAGAGGAUUGAGCAUCA
B23: chr10:7433921:7433922:+_ENSMUSG00000040021_ENSMUST00000165952|mus_mus|motif|central (ssRNA)
RNA: B20 RNA with U76G, A77G

What follows are binders tested against T1, UNK ZnF1-3 (assay: nsRBNS (natural sequence RNA bind-n-seq); RBNS binding buffer (assumed for nsRBNS): 25 mM Tris pH 7.5, 150 mM KCl, 3 mM MgCl2, 0.01% Triton X-100, 500 ug/ml BSA, 20 U/ml SUPERase-In, 4 C; UNK is unkempt and MSI1 is Musashi-1; names of the RNAs are library labels; protein concentration not given here; high values mean tight binding).
Binder B1 has a binding signal of 1.36 enrichment R. B2 showed a binding signal of 0.462 enrichment R. In the case of B3, the binding signal is reported as 0.82 enrichment R. Work on B4 yielded a binding signal of 0.468 enrichment R. With B5 the binding signal was 0.796 enrichment R. Work on B6 yielded a binding signal of 2.12 enrichment R. B7 gave a binding signal of 5.96 enrichment R. B8 showed a binding signal of 5.83 enrichment R. Binder B9 has a binding signal of 12.3 enrichment R. In the case of B10, the binding signal is reported as 6.02 enrichment R. With B11 the binding signal was 0.747 enrichment R. With B12 the binding signal was 1.33 enrichment R. Work on B13 yielded a binding signal of 1.57 enrichment R. B14 was tested, and the binding signal was 0.982 enrichment R. In the case of B15, the binding signal is reported as 0.585 enrichment R. Binder B16 has a binding signal of 9.74 enrichment R. B17 showed a binding signal of 5.91 enrichment R. Work on B18 yielded a binding signal of 2.34 enrichment R. In the case of B19, the binding signal is reported as 0.394 enrichment R. For B20, the binding signal was 8.06 enrichment R. B21 was tested, and the binding signal was 1.25 enrichment R. B22 showed a binding signal of 1.59 enrichment R. Work on B23 yielded a binding signal of 5.64 enrichment R.
